Test [1] can be described thus: ATG_AP_2_CIS: Attagene CIS-FACTORIAL HepG2 Assay for human Activator Protein 2 (AP-2) (AID 2282932). Particulars: HepG2 AP-2 cis-reporter, Attagene transcription factor profiling; actives raise or lower the signal. The gist of the method: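 Assay in transfected HepG2 with promoter-regulated reporters, 24 h incubation after dosing. Signal is reporter mRNA fluorescence (RT-PCR, capillary electrophoresis), analysed for both increases and decreases relative to DMSO controls.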

Test [2] addresses Transcription factor E2F1 (Homo sapiens) (UniProt Q01094). Kind of test: ATG_E2F_CIS: Attagene CIS-FACTORIAL HepG2 Assay for human E2F Transcription Factor 1 (AID 2282935). Particulars: HepG2 Attagene cis-reporter, E2F reporter RNA transcripts; actives raise or lower the signal. The gist of the method:
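In this cis-factorial format, endogenous factor activity drives transfected reporters in HepG2; transcripts collected at 24 h are quantified by fluorescence after RT-PCR and capillary separation.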

Test [3] is described as follows: ATG_M_61_CIS: Attagene CIS-FACTORIAL HepG2 Assay for M61 Transcription Factor (Internal Marker) (AID 2282937). To be noted: HepG2 Attagene CIS-FACTORIAL M61 internal marker reporter; actives raise or lower the signal. The gist of the method: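 Readout is reporter mRNA by RT-PCR, fluorescent primer extension and capillary electrophoresis, with gain or loss fitted relative to DMSO. Transfected HepG2 cells carrying endogenous-TF-driven cis reporters were exposed to chemicals for 24 hours.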

The nature of test [4]: ATG_EGR_CIS: Attagene CIS-FACTORIAL HepG2 Assay for human Early Growth Response 1 (EGR1) (AID 2282938). Particulars: HepG2 Attagene CIS-FACTORIAL EGR reporter mRNA; actives raise or lower the signal. The gist of the method: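 After 24 h compound exposure, RNA from reporter-transfected HepG2 cells was reverse-transcribed, PCR-amplified, fluorescently labelled and resolved by capillary electrophoresis. EGR1 reporter transcript changes, up or down, were fitted against DMSO, reflecting endogenous transcription-factor activity.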

The nature of test [5]: ATG_Ets_CIS: Attagene CIS-FACTORIAL HepG2 Assay for human Erythroblast Transformation Specific (ETS) (AID 2282941). Particulars: HepG2 ETS cis-reporter transcription, actives raise or lower the signal. In short, it runs like this:
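Endogenous transcription factor activity read as reporter mRNA via RT-PCR and capillary electrophoresis, with gain or loss fitted bidirectionally against DMSO. Human HepG2 liver cells, transiently transfected CIS reporter constructs, 24 h exposure.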

The target in test [6] is Hepatocyte nuclear factor 3-beta (Homo sapiens) (UniProt Q9Y261). Kind of test: ATG_FoxA2_CIS: Attagene CIS-FACTORIAL HepG2 Assay for human Forkhead box A2 (FOXA2) (AID 2282942). To be noted: HepG2 cis-reporter transcription factor activity, 24 h; actives raise or lower the signal. In short, it runs like this: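 Endogenous transcription factor activity is captured via cis-element-driven reporter transcripts in transfected HepG2. Total RNA taken at 24 h post-dosing; labelled RT-PCR products resolved by capillary electrophoresis. Gain or loss fitted versus DMSO.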
Chain of Hepatocyte nuclear factor 3-beta (Homo sapiens) (Q9Y261 whole entry, looked up): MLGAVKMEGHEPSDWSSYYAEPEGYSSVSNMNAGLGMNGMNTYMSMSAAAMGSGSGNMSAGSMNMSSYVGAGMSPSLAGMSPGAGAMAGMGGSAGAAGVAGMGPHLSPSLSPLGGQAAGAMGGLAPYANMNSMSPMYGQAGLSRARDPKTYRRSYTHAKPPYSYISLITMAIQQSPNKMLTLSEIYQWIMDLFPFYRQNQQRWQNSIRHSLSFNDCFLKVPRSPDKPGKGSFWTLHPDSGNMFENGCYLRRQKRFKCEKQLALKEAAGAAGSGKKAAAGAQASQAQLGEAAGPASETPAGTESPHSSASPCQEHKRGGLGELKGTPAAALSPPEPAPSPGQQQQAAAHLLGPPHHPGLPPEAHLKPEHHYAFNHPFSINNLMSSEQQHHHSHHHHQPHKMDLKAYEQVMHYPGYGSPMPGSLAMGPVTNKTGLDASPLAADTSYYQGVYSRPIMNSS

Test [7] can be described thus: ATG_FoxO_CIS: Attagene CIS-FACTORIAL HepG2 Assay for human Forkhead box O (FoxO) (AID 2282943). To be noted: HepG2 Attagene cis-reporter, FoxO element, mRNA; actives raise or lower the signal. In short, it runs like this:
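24 h chemical exposure, HepG2 with transient cis-MRTU transfection. RNA extraction, oligo(dT) RT, reporter-specific PCR, primer-extension labelling, HpaI digestion, CE fragment analysis; bidirectional fit, DMSO baseline.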

Test [8] can be described thus: ATG_RORE_CIS: Attagene CIS-FACTORIAL HepG2 Assay for human RAR-related Orphan Receptor Element (RORE) (AID 2282959). To be noted: HepG2 Attagene cis-factorial RORE reporter, mRNA; actives raise or lower the signal. The gist of the method: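 RORE reporter transcripts reflecting endogenous factor activity were read after 24 h compound exposure of transfected HepG2 cells, using reverse transcription, PCR, fluorescent labelling and capillary electrophoresis sizing. Gain or loss fitted against DMSO.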

Test [9] can be described thus: ATG_TGFb_CIS: Attagene CIS-FACTORIAL HepG2 Assay for human Transforming Growth Factor (TGF) (AID 2282967). To be noted: HepG2 Attagene CIS TGFb reporter, mRNA transcription; actives raise or lower the signal. The gist of the method:
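HepG2 cells transiently transfected with cis-promoter-driven multiplexed reporter units; 24 h compound exposure. Reporter mRNA measured by RT-PCR, 6-FAM labeling, HpaI digestion and capillary electrophoresis; bidirectional fit versus DMSO baseline.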

Test [10] can be described thus: ATG_VDRE_CIS: Attagene CIS-FACTORIAL HepG2 Assay for human Vitamin D Receptor Element (VDRE) (AID 2282968). To be noted: HepG2 VDRE cis-reporter transcription, actives raise or lower the signal. The gist of the method:
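Transfected HepG2 reporter cells, chemical treatment 24 h. RNA isolated, cDNA amplified with reporter-specific primers, products analysed by capillary electrophoresis. Endpoint fitted in both directions versus DMSO.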

In test [11] the target is X-box-binding protein 1 (Homo sapiens) (UniProt P17861). Kind of test: ATG_Xbp1_CIS: Attagene CIS-FACTORIAL HepG2 Assay for human X-box Binding Protein 1 (XBP1) (AID 2282972). Particulars: HepG2 XBP1 cis-element reporter, Attagene multiplex; actives raise or lower the signal. The gist of the method: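 Reporter transcripts were quantified by RT-PCR with fluorescent primer extension and capillary electrophoresis after 24 h chemical exposure. Cells: transiently transfected HepG2 carrying cis-regulated reporter constructs; data fitted bidirectionally relative to DMSO.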
Chain of X-box-binding protein 1 (Homo sapiens) (P17861 whole entry, looked up): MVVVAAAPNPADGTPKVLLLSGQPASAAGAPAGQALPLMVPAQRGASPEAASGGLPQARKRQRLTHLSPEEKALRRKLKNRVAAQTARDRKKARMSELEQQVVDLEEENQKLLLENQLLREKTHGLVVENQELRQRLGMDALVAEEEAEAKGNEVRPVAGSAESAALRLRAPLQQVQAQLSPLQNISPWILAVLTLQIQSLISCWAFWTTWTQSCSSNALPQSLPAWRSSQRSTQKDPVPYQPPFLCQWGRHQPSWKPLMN

Test [12] has as its target Transcriptional activator Myb (Homo sapiens) (UniProt P10242). Kind of test: ATG_Myb_CIS: Attagene CIS-FACTORIAL HepG2 Assay for human Myeloblastosis (Myb) Proto-Oncogene Transcription Factor (AID 2282986). Particulars: HepG2 Attagene CIS-FACTORIAL Myb reporter transcription; actives raise or lower the signal. In short, it runs like this:
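Reporter mRNA is quantified by RT-PCR and capillary electrophoresis 24 h after dosing HepG2 cells transfected with cis-regulated reporter units, which track endogenous transcription factor activity. Gain and loss of signal are fitted versus DMSO baseline.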

For test [13], the target named is Nuclear respiratory factor 1 (Homo sapiens) (UniProt Q16656). Kind of test: ATG_NRF1_CIS: Attagene CIS-FACTORIAL HepG2 Assay for human Nuclear Respiratory Factor 1 (NRF1) Orphan Gene (AID 2282987). Particulars: HepG2 NRF1 cis-element reporter, Attagene multiplex; actives raise or lower the signal. The gist of the method:
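Endogenous NRF1-driven reporter transcription in transfected HepG2 cells after 24 h treatment. Readout: RT-PCR products, 6-FAM labelled and resolved by capillary electrophoresis; changes fitted both directions relative to DMSO.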

Test [14] is described as follows: ATG_NFI_CIS: Attagene CIS-FACTORIAL HepG2 Assay for human Nuclear Factor I (NFI) (AID 2282989). To be noted: HepG2 cis-regulatory reporter, NFI response element transcription; actives raise or lower the signal. The gist of the method: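 HepG2 cells transiently transfected with cis-element-driven multiplexed reporter transcription units, dosed for 24 h. Reporter mRNA quantified by RT-PCR, fluorescent labelling, HpaI digestion and capillary electrophoresis; bidirectional fit versus DMSO baseline.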

Test [15] addresses Myc proto-oncogene protein (Homo sapiens) (UniProt P01106). Kind of test: ATG_Myc_CIS: Attagene CIS-FACTORIAL HepG2 Assay for human Myelocytomatosis (Myc) Proto-Oncogene Transcription Factor (AID 2282990). Particulars: HepG2, Attagene cis-reporter transcription factor activity; actives raise or lower the signal. In short, it runs like this: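 DMSO-normalised, bidirectionally fitted reporter mRNA signal. HepG2 cells transfected with cis reporter constructs, treated 24 h; transcripts detected by RT-PCR, 6-FAM primer extension and CE.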

In test [16] the target is Cellular tumor antigen p53 (Homo sapiens) (UniProt P04637). Kind of test: ATG_p53_CIS: Attagene CIS-FACTORIAL HepG2 Assay for human p53 Transcription Factor (AID 2282994). To be noted: HepG2 p53 cis-element reporter, Attagene mRNA; actives raise or lower the signal. The gist of the method:
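Endogenous p53 activity read in transiently transfected HepG2 from a cis-element-driven reporter transcript after 24 h exposure. RNA reverse-transcribed, PCR-amplified, fluorescently labelled and sized by capillary electrophoresis; gain or loss fitted against DMSO baseline.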

The target of test [17] is Nuclear receptor subfamily 1 group I member 2 (Homo sapiens) (UniProt O75469). Kind of test: ATG_PXR_TRANS: Attagene TRANS-FACTORIAL HepG2 Assay for human Pregnane X Receptor (PXR) (AID 2283008; active = hit-call score of the fitted dose curve at least 0.9, where 1 is the maximum). The gist of the method:
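Transactivation by exogenous PXR–GAL4 fusion measured as reporter transcript induction after 24 h compound treatment of transfected human HepG2 cells. Read-out via RT-PCR and capillary electrophoresis of labelled fragments, fitted upward relative to DMSO.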

Test [18] in a line: ATG_XTT_Cytotoxicity: Cytotoxicity Assessment in the Attagene TRANS-FACTORIAL HepG2 Assay (AID 2283584; active = hit-call score of the fitted dose curve at least 0.9, where 1 is the maximum;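 for AC50: XTT signal for cell number as viability in transfected HepG2 cells; cells exposed to compound for 24 h before reading; active means loss of viability signal versus DMSO baseline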). In short, it runs like this:
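24 h chemical exposure of reporter-transfected HepG2; XTT signal loss vs DMSO indicates cytotoxicity.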

For test [19], the target named is Cellular tumor antigen p53 (Homo sapiens) (UniProt P04637). Kind of test: TOX21_p53_BLA_p2_ratio: Tox21 HCT-116 p53 Agonism Beta-lactamase Assay, Ratio, Phase 2 (AID 2283592; active = hit-call score of the fitted dose curve at least 0.9, where 1 is the maximum). The gist of the method: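 DMSO-normalized, positive-direction endpoint derived from the 460 nm/530 nm FRET ratio in HCT116 p53 beta-lactamase reporter cells exposed 16 h at 37C and loaded with CCF4-AM for 2 h.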
Chain of Cellular tumor antigen p53 (Homo sapiens) (P04637 whole entry, looked up): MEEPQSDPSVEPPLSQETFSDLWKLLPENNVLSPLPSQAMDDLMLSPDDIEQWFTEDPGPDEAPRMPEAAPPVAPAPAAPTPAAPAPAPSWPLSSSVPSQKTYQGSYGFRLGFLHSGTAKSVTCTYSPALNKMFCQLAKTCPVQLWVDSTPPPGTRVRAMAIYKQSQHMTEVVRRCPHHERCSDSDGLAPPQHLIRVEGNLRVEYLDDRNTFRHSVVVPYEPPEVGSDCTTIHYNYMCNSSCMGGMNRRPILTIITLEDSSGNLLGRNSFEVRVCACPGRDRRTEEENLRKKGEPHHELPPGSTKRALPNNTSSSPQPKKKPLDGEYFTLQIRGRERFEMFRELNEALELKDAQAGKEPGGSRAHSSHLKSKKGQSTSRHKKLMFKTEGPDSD

Test [20] has as its target Hypoxia-inducible factor 1-alpha (Homo sapiens) (UniProt Q16665). Kind of test: ATG_HIF1a_CIS: Attagene CIS-FACTORIAL HepG2 Assay for human Hypoxia Inducible Factor 1 (HIF1A) (AID 2282951). Particulars: HepG2 Attagene cis-factorial HIF1a reporter transcription; actives raise or lower the signal. The gist of the method: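 Activity is fitted in both directions relative to DMSO. Reporter transcripts are read by RT-PCR, fluorescent primer extension and capillary electrophoresis after 24 h chemical treatment. The cells are HepG2 carrying transiently transfected cis-element-driven reporter units responding to endogenous factors.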

Results filed as inconclusive are left out. Activity calls are given as the source filed them. Rule for the calls, unless noted: active = hit-call score of the fitted dose curve at least 0.9, where 1 is the maximum; inactive = score below 0.9.

Broadly, the AC50 is the midpoint of the concentration-response curve, whichever way the signal moves.

Chain of Myc proto-oncogene protein (Homo sapiens) (P01106 whole entry, looked up): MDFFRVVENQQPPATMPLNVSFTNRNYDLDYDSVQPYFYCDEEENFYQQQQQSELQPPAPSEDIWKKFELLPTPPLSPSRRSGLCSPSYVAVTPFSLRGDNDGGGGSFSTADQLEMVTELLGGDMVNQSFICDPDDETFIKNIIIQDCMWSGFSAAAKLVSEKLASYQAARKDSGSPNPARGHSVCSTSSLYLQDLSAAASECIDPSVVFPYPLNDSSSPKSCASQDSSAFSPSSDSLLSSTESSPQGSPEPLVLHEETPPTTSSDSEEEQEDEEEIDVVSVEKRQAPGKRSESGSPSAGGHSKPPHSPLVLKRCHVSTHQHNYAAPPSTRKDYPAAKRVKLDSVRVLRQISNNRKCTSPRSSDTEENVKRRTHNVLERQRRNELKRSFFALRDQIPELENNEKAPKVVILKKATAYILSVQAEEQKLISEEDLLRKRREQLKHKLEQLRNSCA
Chain of Nuclear receptor subfamily 1 group I member 2 (Homo sapiens) (O75469 whole entry, looked up, the tested form may be a part): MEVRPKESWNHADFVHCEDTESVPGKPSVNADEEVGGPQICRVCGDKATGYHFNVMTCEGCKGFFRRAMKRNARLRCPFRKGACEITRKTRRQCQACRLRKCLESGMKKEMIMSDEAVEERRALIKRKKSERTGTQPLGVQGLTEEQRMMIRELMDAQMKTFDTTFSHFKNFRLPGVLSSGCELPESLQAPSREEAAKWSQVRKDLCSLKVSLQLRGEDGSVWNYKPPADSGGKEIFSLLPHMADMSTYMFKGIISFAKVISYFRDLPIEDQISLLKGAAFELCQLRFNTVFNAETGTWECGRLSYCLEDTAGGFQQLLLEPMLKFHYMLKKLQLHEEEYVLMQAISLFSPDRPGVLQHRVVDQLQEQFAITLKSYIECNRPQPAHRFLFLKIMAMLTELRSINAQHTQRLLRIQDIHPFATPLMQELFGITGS
Chain of Transcriptional activator Myb (Homo sapiens) (P10242 whole entry, looked up): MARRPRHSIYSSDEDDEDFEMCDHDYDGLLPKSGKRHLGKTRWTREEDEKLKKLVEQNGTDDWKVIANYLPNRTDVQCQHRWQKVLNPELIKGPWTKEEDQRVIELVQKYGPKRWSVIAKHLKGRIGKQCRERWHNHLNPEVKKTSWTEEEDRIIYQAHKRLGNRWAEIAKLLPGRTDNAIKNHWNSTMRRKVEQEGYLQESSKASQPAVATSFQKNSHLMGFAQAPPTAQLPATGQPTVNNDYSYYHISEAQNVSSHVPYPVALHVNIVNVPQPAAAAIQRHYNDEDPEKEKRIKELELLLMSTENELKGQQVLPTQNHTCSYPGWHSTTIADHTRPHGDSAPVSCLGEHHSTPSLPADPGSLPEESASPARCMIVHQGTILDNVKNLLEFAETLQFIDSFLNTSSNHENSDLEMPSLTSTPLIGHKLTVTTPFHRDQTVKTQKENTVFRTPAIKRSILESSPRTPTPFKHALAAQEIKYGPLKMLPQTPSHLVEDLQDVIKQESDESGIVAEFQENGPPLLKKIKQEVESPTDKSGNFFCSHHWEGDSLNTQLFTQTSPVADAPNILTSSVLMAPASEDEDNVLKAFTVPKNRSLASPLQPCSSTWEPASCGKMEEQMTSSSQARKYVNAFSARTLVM
Chain of Nuclear respiratory factor 1 (Homo sapiens) (Q16656 whole entry, looked up): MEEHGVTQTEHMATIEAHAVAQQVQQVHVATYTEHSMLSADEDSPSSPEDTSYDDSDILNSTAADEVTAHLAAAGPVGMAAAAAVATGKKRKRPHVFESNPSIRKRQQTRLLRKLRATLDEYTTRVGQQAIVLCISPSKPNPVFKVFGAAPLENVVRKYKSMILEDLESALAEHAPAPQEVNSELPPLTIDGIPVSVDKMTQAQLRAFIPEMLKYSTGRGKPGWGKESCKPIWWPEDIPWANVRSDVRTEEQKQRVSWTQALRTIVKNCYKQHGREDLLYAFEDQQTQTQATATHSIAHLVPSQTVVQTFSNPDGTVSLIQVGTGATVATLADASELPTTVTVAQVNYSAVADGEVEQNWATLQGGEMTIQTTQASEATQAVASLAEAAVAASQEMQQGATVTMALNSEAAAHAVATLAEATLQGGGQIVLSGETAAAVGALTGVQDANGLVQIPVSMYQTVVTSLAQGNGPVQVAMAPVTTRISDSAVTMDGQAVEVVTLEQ
Chain of Hypoxia-inducible factor 1-alpha (Homo sapiens) (Q16665 whole entry, looked up): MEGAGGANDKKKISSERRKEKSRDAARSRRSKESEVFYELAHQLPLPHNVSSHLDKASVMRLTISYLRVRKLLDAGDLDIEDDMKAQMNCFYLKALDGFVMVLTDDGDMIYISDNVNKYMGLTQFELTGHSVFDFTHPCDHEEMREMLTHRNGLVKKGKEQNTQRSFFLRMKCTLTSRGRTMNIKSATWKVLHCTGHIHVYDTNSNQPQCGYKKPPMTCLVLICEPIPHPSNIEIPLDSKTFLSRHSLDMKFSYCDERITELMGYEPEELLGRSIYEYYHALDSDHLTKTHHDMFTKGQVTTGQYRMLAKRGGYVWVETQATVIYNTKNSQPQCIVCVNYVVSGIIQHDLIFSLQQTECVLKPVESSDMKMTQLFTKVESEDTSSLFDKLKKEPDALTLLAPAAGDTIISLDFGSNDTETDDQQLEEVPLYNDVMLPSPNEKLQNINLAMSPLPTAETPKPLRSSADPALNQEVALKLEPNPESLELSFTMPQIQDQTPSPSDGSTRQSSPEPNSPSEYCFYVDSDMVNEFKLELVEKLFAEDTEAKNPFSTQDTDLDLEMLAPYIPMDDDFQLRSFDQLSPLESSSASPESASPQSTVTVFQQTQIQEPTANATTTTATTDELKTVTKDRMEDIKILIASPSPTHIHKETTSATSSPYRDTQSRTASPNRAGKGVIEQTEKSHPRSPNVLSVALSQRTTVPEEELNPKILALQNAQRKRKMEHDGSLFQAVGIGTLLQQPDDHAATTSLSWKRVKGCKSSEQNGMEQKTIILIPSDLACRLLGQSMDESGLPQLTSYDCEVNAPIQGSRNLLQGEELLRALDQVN
Chain of Transcription factor E2F1 (Homo sapiens) (Q01094 whole entry, looked up): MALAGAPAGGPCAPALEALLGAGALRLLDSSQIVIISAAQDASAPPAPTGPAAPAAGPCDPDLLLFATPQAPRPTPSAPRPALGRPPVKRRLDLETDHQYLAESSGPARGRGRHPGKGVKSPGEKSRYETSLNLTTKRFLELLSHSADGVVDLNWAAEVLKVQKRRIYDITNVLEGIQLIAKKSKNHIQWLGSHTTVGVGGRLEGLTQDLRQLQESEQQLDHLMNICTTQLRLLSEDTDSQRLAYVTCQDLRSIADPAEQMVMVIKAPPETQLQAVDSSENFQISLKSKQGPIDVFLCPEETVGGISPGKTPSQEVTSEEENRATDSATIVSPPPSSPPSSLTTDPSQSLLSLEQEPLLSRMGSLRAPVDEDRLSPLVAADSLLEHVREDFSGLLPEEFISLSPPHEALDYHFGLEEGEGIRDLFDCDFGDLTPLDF

For `CN(C)CCCN1c2ccccc2CCc2ccc(Cl)cc21`, the AC50 in test [1] is 7.1 µM (active); in test [10], 10.4 µM (active); in [16] it was 4.07 µM (active); in test [18], 25.7 µM (active). Also, the compound was classed as inactive in [2], in test [3], in test [4], in [5], in [6] and in test [7]. The call in [8], in test [9], in [11], in [12], in test [13] and in [14] was inactive. In addition, the call in test [15], in test [17] and in [19] was inactive.
As for `Nc1ccc(S(=O)(=O)Nc2cnc3ccccc3n2)cc1`, the outcome in test [1], in [2], in test [3], in test [5], in [6] and in test [8] was inactive. In addition, the outcome in test [9], in test [10], in [11], in [12], in test [13] and in test [14] was inactive. For the same compound, the outcome in test [15], in [16], in test [17], in test [18] and in [19] was inactive.
With `CC(C)n1c(/C=C/[C@@H](O)C[C@@H](O)CC(=O)O)c(-c2ccc(F)cc2)c2ccccc21`, the result in [3], in [4], in test [5], in [6], in test [7] and in test [20] was inactive. Moreover, the compound was called inactive in [9], in test [12], in test [17] and in [19]. The AC50 is 55.3 µM (active) in test [8] and 26 µM (active) in test [16].
For `Cc1cc(C)c(S(=O)(=O)O)cc1N=Nc1cc(S(=O)(=O)O)c2ccccc2c1O`, the outcome in test [1], in [3], in test [4], in [5], in test [6] and in test [7] was inactive. For the same compound, the outcome in [20], in test [8], in test [9], in test [10], in test [11] and in test [12] was inactive. Further, the call in test [13], in test [14], in [15], in test [16], in test [17] and in test [18] was inactive. In addition, in test [19], the outcome was inactive.

These data come from PubChem BioAssay (EPA / NIEHS).
